Data on 21 compounds can be found in PubChem BioAssay (NCATS).

A short description of test [1]: NS1 protein of Zika virus - qHTS assay to identify small molecule inhibitors in human HEK 293 cells (AID 1347053). Note: nearly all actives have a fitted effect of over 55% in size. The method in brief: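 Readout was TR-FRET using paired anti-NS1 antibodies after 24 h infection of HEK 293 cells with ZIKV MR766 (MOI = 0.5). Compound preceded virus by 1 h; reduced signal reflects lower NS1 expression.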
For orientation: qHTS replaces the single test concentration by a dilution series.

A short description of test [2]: qHTS of pediatric cancer cell lines to identify multiple opportunities for drug repurposing: Primary screen for TC32 cells (AID 1347089). Note: nearly all actives have a fitted effect of over 60% in size. The method in brief:
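In the primary qHTS, MIPE compounds were tested at 11 concentrations (0.78 nM to 46 µM) and NPC compounds at 8 (0.59 nM to 46 µM) on TC32 cells for 48 h. CellTiter-Glo luminescence gave viability.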

A short description of test [3]: qHTS of pediatric cancer cell lines to identify multiple opportunities for drug repurposing: Primary screen for DAOY cells (AID 1347090). Note: nearly all actives have a fitted effect of over 55% in size. The procedure, abridged:
(§1)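 Viability measured as metabolically active cells via CellTiter-Glo luminescence following 48 hours of compound exposure, 11-point dilutions in confirmatory testing. 500-1,000 cells/well plated 5 hours before dosing; controls were DMSO and 2.3 µM bortezomib.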

Test [4] can be described thus: qHTS of pediatric cancer cell lines to identify multiple opportunities for drug repurposing: Primary screen for SJ-GBM2 cells (AID 1347091). The procedure, abridged:
as §1

The nature of test [5]: qHTS of pediatric cancer cell lines to identify multiple opportunities for drug repurposing: Primary screen for A673 cells (AID 1347092). Note: nearly all actives have a fitted effect of over 45% in size. The method in brief:
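48 h compound exposure, A673, 500-1,000 cells/well, 37 degrees C/5% CO2. MIPE: 11-point, 0.78 nM-46 µM; NPC: 8-point, 0.59 nM-46 µM (final). Readout CellTiter-Glo luminescence after 15 min RT.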

A short description of test [6]: qHTS of pediatric cancer cell lines to identify multiple opportunities for drug repurposing: Primary screen for SK-N-MC cells (AID 1347093). The method in brief:
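Metabolically active cells were quantified by ATP-dependent luminescence (CellTiter-Glo, 15 min at room temperature) following 48 h treatment. Cells had been plated at 500-1,000 per well and settled for 5 h beforehand.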

Inconclusive results are not listed. The source made the active and inactive calls. Calls come from the whole dose curve; as a rule, active = well fitted curve in the direction sought with a large enough effect; inconclusive = small, poorly fitted or top-dose-only effect, or another doubt; inactive = no such curve, though single readings can be large; an effect the other way counts as inactive or inconclusive.
Potency is the fitted concentration of half-maximal effect.

`COc1cc(OC)c(NC(=O)Nc2cc(C)on2)cc1Cl`: the Potency entry in test [1], in test [2], in test [3], in test [4] and in test [5] was “inactive” throughout.

For `O=[N+]([O-])c1cn2c(n1)OC[C@@H](OCc1ccc(OC(F)(F)F)cc1)C2`, the Potency entry in test [1], in test [2], in test [3], in test [4], in test [5] and in test [6] was “inactive” each time.

On to `COC(=O)C=CC(=O)OC`, for which the Potency entry in test [1], in test [2] and in test [4] was “inactive” each time. In addition, the Potency was 1.87 µM (active) in test [3], 7.43 µM (active) in test [5] and 0.0037 µM (active) in test [6].

Consider `Nc1nc(=O)n([C@H]2CSC(CO)O2)cc1F` (stereo not given in full), for which the Potency entry in test [1], in test [2], in test [3], in test [4], in test [5] and in test [6] was “inactive” in each case.

Take `CC(=O)[C@]1(O)Cc2c(O)c3c(c(O)c2[C@@H](O[C@H]2C[C@H](N)[C@@H](O)[C@H](C)O2)C1)C(=O)c1ccccc1C3=O`: the Potency is 1.05 µM (active) in test [1]; 0.587 µM (active) in test [2]; 0.935 µM (active) in test [3]; 0.0833 µM (active) in test [4]; 0.148 µM (active) in test [5]; 0.118 µM (active) in test [6].

For `O=C(C=CC#Cc1cccc(NS(=O)(=O)c2ccccc2)c1)NO`, the Potency in test [1] is 13.2 µM (active); in test [2], 7.39 µM (active); in test [3], 2.96 µM (active); in test [4], 1.66 µM (active); in test [5], 1.48 µM (active); in test [6], 0.59 µM (active).

For `CC(=O)NCC(=O)N1[C@H]2CC[C@H]1c1cc(Nc3ncc(C(F)(F)F)c(NC4CCC4)n3)ccc12`, the Potency in test [1] is 13.2 µM (active); in test [2] it was 0.131 µM (active); in test [3], 18.7 µM (active); in test [4] it was 0.0833 µM (active); in test [5] it was 3.72 µM (active); in test [6], 0.118 µM (active).

For the compound `COc1ccc(C[C@@H](C)[C@@H](C)Cc2ccc(OC)c(OC)c2)cc1OC`, the Potency in test [1] is 0.833 µM (active); in test [2], 9.3 µM (active); in test [3], 0.235 µM (active); in test [4], 0.418 µM (active); in test [5], 0.935 µM (active); in test [6], 0.833 µM (active).

Consider `CC1(C)[C@H](O[C@H]2O[C@H](C(=O)O)[C@@H](O)[C@H](O)[C@H]2O[C@@H]2O[C@H](C(=O)O)[C@@H](O)[C@H](O)[C@H]2O)CC[C@@]2(C)[C@H]1CC[C@]1(C)[C@H]2C(=O)C=C2[C@H]3C[C@@](C)(C(=O)O)CC[C@]3(C)CC[C@]21C`, for which the Potency result in test [1], in test [2], in test [3], in test [4], in test [5] and in test [6] was “inactive” throughout.

Regarding `O=C(Nc1cccc(Nc2ncc(Br)c(NCCc3cnc[nH]3)n2)c1)N1CCCC1`, the Potency was 10.5 µM (active) in test [1]; 0.93 µM (active) in test [2]; 18.7 µM (active) in test [3]; 5.9 µM (active) in test [4]; 11.8 µM (active) in test [5]; 0.332 µM (active) in test [6].

`Cn1cc(C[C@@H](N)C(=O)O)c2ccccc21`: the Potency entry in test [1], in test [2], in test [3], in test [4], in test [5] and in test [6] was “inactive” each time.

For `O=C1NC(=O)C(=Cc2ccc3nccc(-c4ccncc4)c3c2)S1`, the Potency was 0.743 µM (active) in test [1]; 0.523 µM (active) in test [2]; 0.235 µM (active) in test [3]; 0.0935 µM (active) in test [4]; 0.187 µM (active) in test [5]; 0.0166 µM (active) in test [6].

Regarding `CN[C@H]1[C@@H](O)[C@@H]2O[C@@H]3O[C@H](C)CC(=O)[C@]3(O)O[C@@H]2[C@@H](NC)[C@H]1O`, the Potency entry in test [1] is “inactive”. In addition, the Potency in test [2] was 13.1 µM (active); in test [3] it was 0.296 µM (active); in test [4], 0.59 µM (active); in test [5], 0.0743 µM (active); in test [6] it was 0.166 µM (active).

`N#Cc1c(NC(=O)c2cccc3ccccc23)sc2c1CCCC2`: the Potency in test [1] was 10.5 µM (active); in test [2] it was 1.04 µM (active); in test [3], 0.296 µM (active); in test [4], 0.332 µM (active); in test [5], 0.235 µM (active); in test [6], 0.235 µM (active).

With `COc1cc(OC)cc(-c2ccc3ncc4ccc(=O)n(-c5ccc(N6CCNCC6)c(C(F)(F)F)c5)c4c3c2)c1`, the Potency was 11.8 µM (active) in test [1]; 18.6 µM (active) in test [2]; 2.96 µM (active) in test [3]; 4.18 µM (active) in test [4]; 0.935 µM (active) in test [5]; 1.32 µM (active) in test [6].

On to `C[C@H]1COc2c(N3CCN(C)CC3)c(F)cc3c(=O)c(C(=O)O)cn1c23`, for which the Potency result in test [1], in test [2], in test [3], in test [4], in test [5] and in test [6] was “inactive” in each case.

On to `C[C@@H](Cc1cc2c(c(C(N)=O)c1)N(CCCO)CC2)NCCOc1ccccc1OCC(F)(F)F`, for which the Potency result in test [1], in test [2], in test [3], in test [4], in test [5] and in test [6] was “inactive” throughout.

Consider `NC(=O)Nc1sc(-c2ccc(F)cc2)cc1C(N)=O`, for which the Potency result in test [1] was “inactive”. Also, the Potency in test [2] was 3.7 µM (active); in test [3] it was 0.469 µM (active); in test [4], 0.372 µM (active); in test [5], 0.59 µM (active); in test [6], 0.059 µM (active).

For the compound `CCOC(=O)C1=C(C)NC(=S)NC1c1cccc(O)c1` (stereo not given), the Potency in test [1] is 0.332 µM (active); in test [2], 1.31 µM (active); in test [3], 0.469 µM (active); in test [4] it was 0.0372 µM (active); in test [5], 0.0469 µM (active); in test [6] it was 0.264 µM (active).

For `COc1ccc(C(C)=O)c(O)c1`, the Potency result in test [1], in test [2] and in test [4] was “inactive” in each case. Besides, the Potency in test [3] was 1.87 µM (active); in test [5] it was 2.96 µM (active); in test [6] it was 0.0372 µM (active).

As for `COc1ccc([C@@H]2CNC(=O)C2)cc1OC1CCCC1`, the Potency entry in test [1], in test [2] and in test [4] was “inactive” each time. Moreover, the results for the Potency in test [3], in test [5] and in test [6] were 3.72 µM (active), 0.743 µM (active) and 0.469 µM (active), respectively.
